An excerpt weighted towards active compounds, which were near 2.9% of everything screened.
ADAM17 inh: ADAM17 inhibition, QFRET primary screen; recombinant ADAM17, EDANS/DABCYL FRET peptide cleavage; inhibition, % at 6.95 µM; P78536; actives 0.83% (n = 370,000);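 active means inhibition above the mean of compounds lying between control limits plus 3 SD, set per campaign, cut at about 8.5% in these data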;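 further: 0% = DMSO-only wells as the low control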
PLC-gamma1 inh: inhibitors of human phospholipase C gamma1; P19174; purified PLC-gamma1, fluorogenic substrate, fluorescence; inhibition, % at 12.2 µM; actives 0.84% (n = 370,000); in the data active means inhibition above about 9.5%
PLC-beta3 inh: blocks human PLC-beta3 enzyme activity; AID 720704; inhibition, % at 12.2 µM; Purified PLC-beta3, fluorogenic substrate, fluorescence; actives 0.18% (n = 370,000); in the data active means inhibition above about 11%;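 further: 0% = median of compound wells on plate and 100% = full blocker control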
KLK7 zymogen act: proKLK7 (human) activation, primary screen; purified proKLK7, EDANS-DABCYL substrate fluorescence; 100% is mature enzyme control, 0% vehicle; P49862; activation, % at 7 µM; actives 0.9% (n = 370,000);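 active means activation above the mean of all tested compounds plus 3 SD, computed per campaign excluding outliers beyond control limits, cut at about 13% in these data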
Target sequence (P49862 whole entry, looked up): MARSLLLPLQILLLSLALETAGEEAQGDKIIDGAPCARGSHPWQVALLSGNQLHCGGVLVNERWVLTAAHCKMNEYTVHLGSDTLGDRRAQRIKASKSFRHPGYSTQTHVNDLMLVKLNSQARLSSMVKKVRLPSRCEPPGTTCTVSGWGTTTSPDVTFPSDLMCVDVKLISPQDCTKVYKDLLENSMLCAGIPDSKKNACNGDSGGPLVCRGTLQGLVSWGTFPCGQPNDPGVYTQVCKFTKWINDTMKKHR
ADAM10 inh: inhibits human ADAM10. O14672. recombinant ADAM10, EDANS/DABCYL FRET peptide cleavage, 3 h. inhibition, % at 7 µM. actives 0.62% (n = 370,000);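 active means inhibition above a per-campaign cutoff equal to the mean of compounds falling between control-based bounds plus 3 SD, cut at about 20% in these data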;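 further: 0% = DMSO wells while the 100% control is not disclosed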
KLK7 act conf: confirmation of human kallikrein-7 zymogen activators; actives 68% (n = 3,200); purified proKLK7, EDANS-DABCYL substrate fluorescence; scaled: vehicle 0, mature enzyme 100; activation, % at 7 µM; shares compounds with KLK7 zymogen act;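 active means activation, as change over the incubation, above the mean of all tested compounds plus 3 SD, cut at about 13% in these data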
EDANS-DABCYL int: fluorescence interference counter-screen for KLK7 activators; activation, % at 7 µM; shares compounds with KLK7 zymogen act; EDANS-DABCYL substrate fluorescence interference, no enzyme, 4 h; solvent 0%, active enzyme control 100%; actives 80% (n = 3,200);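 active means activation above the all-compound mean plus 3 SD, ignoring values outside control-based bounds, cut at about 4.8% in these data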;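 further: value is the 4 h activation minus the activation read at time zero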
EDANS interf: optically interferes with EDANS-DABCYL fluorescence, kallikrein-7 activator counter-screen; shares compounds with KLK7 zymogen act; EDANS-DABCYL peptide fluorescence interference, no enzyme; EC50, µM; actives 20% (n = 250); AID 720493;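 active means compounds that raise the fluorescence signal in this interference counterscreen, with EC50 at or below 10 µM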;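 further: intact quenched peptide substrate alone read at 355 nm excitation and 520 nm emission; signal is fluorescence gain from T0 to T4 after four hours at room temperature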
* marks the source's active call; other numbers are inactive results.

How did CCOC(=O)c1c(-c2ccccc2)oc2ccc(OC(C)C(=O)O)cc12 (stereo not given) do in these assays?
ADAM17 inh: -376; PLC-gamma1 inh: inactive; PLC-beta3 inh: inactive; KLK7 zymogen act: 36*; ADAM10 inh: inactive; KLK7 act conf: 6; EDANS-DABCYL int: -15

How did O=C(NCCCN1CCOCC1)c1cc2nc(-c3ccco3)cc(C(F)(F)F)n2n1 do in these assays?
ADAM17 inh: -136; PLC-gamma1 inh: inactive; PLC-beta3 inh: inactive; KLK7 zymogen act: 15*; ADAM10 inh: -380; KLK7 act conf: 14*; EDANS-DABCYL int: 11*; EDANS interf: >70

Results for CCOC(=O)C[n+]1ccc2c([nH]c3ccccc32)c1C ?
ADAM17 inh: -475; PLC-gamma1 inh: inactive; PLC-beta3 inh: inactive; KLK7 zymogen act: 36*; ADAM10 inh: inactive; KLK7 act conf: 47*; EDANS-DABCYL int: 72*

How did CC1=C(C#N)C(c2cccnc2)C2=C(CCCC2=O)N1 (stereo not given) do in these assays?
ADAM17 inh: -387; PLC-gamma1 inh: inactive; PLC-beta3 inh: inactive; KLK7 zymogen act: 17*; ADAM10 inh: inactive; KLK7 act conf: 51*; EDANS-DABCYL int: 64*

How did O=S(=O)(c1ccccc1)c1cnc2ccccc2c1 do in these assays?
ADAM17 inh: 7; PLC-gamma1 inh: 1; PLC-beta3 inh: 7; KLK7 zymogen act: -1; ADAM10 inh: -4

Results for O=C1CCCC2=C1C(c1ccncc1)n1c(nc3ccccc31)N2 (stereo not given) ?
ADAM17 inh: inactive; PLC-gamma1 inh: inactive; PLC-beta3 inh: inactive; KLK7 zymogen act: 47*; ADAM10 inh: inactive; KLK7 act conf: 63*; EDANS-DABCYL int: 75*

Results for Cc1cc(-c2ccc(C(C)C)c(S(=O)(=O)N3CCOc4ccccc43)c2)on1 ?
ADAM17 inh: -4; PLC-gamma1 inh: 1; PLC-beta3 inh: -8; KLK7 zymogen act: 0; ADAM10 inh: 5

Results for NC(=S)c1cc2ccc(O)cc2oc1=O ?
ADAM17 inh: inactive; PLC-gamma1 inh: inactive; PLC-beta3 inh: inactive; KLK7 zymogen act: 24*; ADAM10 inh: inactive; KLK7 act conf: 70*; EDANS-DABCYL int: 73*

How did COc1ccc(CCNC(=O)c2cnn(-c3ccccc3)c2N)cc1OC do in these assays?
ADAM17 inh: -1; PLC-gamma1 inh: -23; PLC-beta3 inh: -1; KLK7 zymogen act: 0; ADAM10 inh: 2

Results for NC(=O)c1ncn([C@@H]2O[C@H](C(=O)N[C@H](Cc3c[nH]c4ccccc34)C(=O)N3CCN(C(=O)C4CC4)CC3)[C@@H](O)[C@H]2O)n1 ?
ADAM17 inh: -5; PLC-gamma1 inh: 2; PLC-beta3 inh: 3; KLK7 zymogen act: 1; ADAM10 inh: -12

Results for Cc1ccc(S(=O)(=O)N2CCCC(C(=O)Nc3c(C)n(C)n(-c4ccccc4)c3=O)C2)cc1 (stereo not given) ?
ADAM17 inh: 0; PLC-gamma1 inh: 2; PLC-beta3 inh: 2; KLK7 zymogen act: 0; ADAM10 inh: 0

Results for CC(=O)Nc1cccc(C(=O)Nc2cc(C(F)(F)F)ccc2-n2cncn2)c1 ?
ADAM17 inh: 2; PLC-gamma1 inh: 4; PLC-beta3 inh: 0; KLK7 zymogen act: 0; ADAM10 inh: 1

What do the screens show for `CCOC(=O)C1=CCN(S(=O)(=O)c2ccccc2F)C1c1ccccc1` (stereo not given)?
ADAM17 inh: -1; PLC-gamma1 inh: 0; PLC-beta3 inh: 3; KLK7 zymogen act: 1; ADAM10 inh: -5

What do the screens show for `Cc1cccn2c(=O)c3cc(C(=O)NCC4CCCO4)c(=N)n(Cc4cccnc4)c3nc12` (stereo not given)?
ADAM17 inh: inactive; PLC-gamma1 inh: inactive; PLC-beta3 inh: inactive; KLK7 zymogen act: 148*; ADAM10 inh: inactive; KLK7 act conf: 49*; EDANS-DABCYL int: 60*

How did CCN1C(=O)c2cccc3c(S(=O)(=O)NCCCN4CCOCC4)ccc1c23 do in these assays?
ADAM17 inh: -78; PLC-gamma1 inh: inactive; PLC-beta3 inh: inactive; KLK7 zymogen act: 51*; ADAM10 inh: -273; KLK7 act conf: 44*; EDANS-DABCYL int: 43*

What do the screens show for `CCc1cc2c(=O)nc3n(c2s1)Cc1ccccc1/C3=C(/O)c1ccccc1Cl`?
ADAM17 inh: -7; PLC-gamma1 inh: -334; PLC-beta3 inh: -385; KLK7 zymogen act: 13*; ADAM10 inh: -11; KLK7 act conf: 16*; EDANS-DABCYL int: 23*

Results for O=C(Nc1cccc2ccccc12)c1ccccc1NS(=O)(=O)c1cccc2cccnc12 ?
ADAM17 inh: -1; PLC-gamma1 inh: 0; PLC-beta3 inh: 0; KLK7 zymogen act: -1; ADAM10 inh: -8

Results for c1csc(CNc2nc(Oc3ccncc3)c3sccc3n2)c1 ?
ADAM17 inh: -296; PLC-gamma1 inh: inactive; PLC-beta3 inh: inactive; KLK7 zymogen act: 17*; ADAM10 inh: inactive; KLK7 act conf: 5; EDANS-DABCYL int: 12*

Results for Clc1cccc(CNc2ccn3nc(-c4ccccc4Cl)cc3n2)c1 ?
ADAM17 inh: -10; PLC-gamma1 inh: -19; PLC-beta3 inh: -36; KLK7 zymogen act: -4; ADAM10 inh: -32

Results for O=C(NCC1CCN(C(=O)C(=O)c2cc3ccccc3o2)CC1)c1cc(C(F)(F)F)cc(C(F)(F)F)c1 ?
ADAM17 inh: 4; PLC-gamma1 inh: -1; PLC-beta3 inh: 0; KLK7 zymogen act: 0; ADAM10 inh: 13

What do the screens show for `Cc1ccc(N=c2oc3cc(O)ccc3cc2C(N)=O)cc1`?
ADAM17 inh: inactive; PLC-gamma1 inh: inactive; PLC-beta3 inh: inactive; KLK7 zymogen act: 24*; ADAM10 inh: inactive; KLK7 act conf: 10; EDANS-DABCYL int: 11*

Results for N#Cc1c(N(CCO)CCO)nc(N)c2c(N)nc3c(c12)CC(=O)N3CC1CCCO1 (stereo not given) ?
ADAM17 inh: -72; PLC-gamma1 inh: -280; PLC-beta3 inh: -377; KLK7 zymogen act: 30*; ADAM10 inh: -212; KLK7 act conf: 43*; EDANS-DABCYL int: 49*

What do the screens show for `CCC[C@H](/C=C/C(=O)OC(C)(C)C)Sc1ccc(OC)cc1`?
ADAM17 inh: -2; PLC-gamma1 inh: 2; PLC-beta3 inh: -1; KLK7 zymogen act: 0; ADAM10 inh: -9

What do the screens show for `CCOC(=O)[C@]12CCCC=C1N(Cc1ccc(OC)cc1)C(=O)[C@@H]2CC(=O)NCc1ccc(C)o1`?
ADAM17 inh: 2; PLC-gamma1 inh: 1; PLC-beta3 inh: 1; KLK7 zymogen act: 0; ADAM10 inh: 9
